# Data as given in PubChem BioAssay AID686978 (National Center for Advancing Translational Sciences (NCATS), 2013).
# In all, about 420,000 compounds went through this assay and about 64,000 (15%) were called active. Another 27% or so got no clear call; they are omitted. The call rests on the fitted dose curve; in most records, active means well fitted inhibition curve with a large enough effect; inconclusive means small, poorly fitted or top-dose-only effect; inactive means flat fitted curve, though single readings scatter. These entries were drawn from the full list. Where a call stands in place of a potency, no number is given.
# Experiment: qHTS for Inhibitors of human tyrosyl-DNA phosphodiesterase 1 (TDP1): qHTS in cells in absence of CPT; further: nearly all actives have a fitted effect of over 55% in size
# Settings: DT40 Tdp1-/- hTDP1 cells, no CPT, ATP luminescence, 48 h; activity change, negative = growth inhibition: at 46.2 µM (top of the series)
# Outline: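 Compound effects on proliferation are scored in DT40 Tdp1-/-;hTDP1 cells in the absence of CPT. ATP levels (CellTiter-Glo luminescence) are recorded after a ≥48 hr, 37 °C incubation.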
# Potency means the concentration at half of the fitted maximal effect.
row,Compound,Potency
1,O=C(CC1CCCCC1)NCc1ccccc1,inactive
2,CC1CCCCN1C(=O)Cn1c(=O)oc2cc(S(=O)(=O)N3CCCCC3)ccc21 (centres undefined),inactive
3,CC(=O)Oc1ccc2c(c1)C(=O)c1ccccc1C2=O,inactive
4,O=C1/C(=C/c2ccc(F)cc2)SC(=S)N1CCCC(=O)N1CCCCC1CCO (centres undefined),25.9 µM (active)
5,COc1ccc(CCNC(=O)C2CCN(c3nn4c(=O)cc(C)nc4s3)CC2)cc1OC,inactive
6,NC1=NC(=O)C2(COC(c3ccccc3Cl)OC2)S1 (centres undefined),inactive
7,CCCc1cc(=O)n2[nH]c(C)c(-c3ccc(Cl)cc3)c2n1,14.6 µM (active)
8,O=C(Cc1c(O)c2ccccc2[nH]c1=O)NCc1ccccc1,inactive
9,COC(=O)C1(C)NC(c2ccccc2OC)C2C(=O)N(c3ccccc3)C(=O)C21 (centres undefined),inactive
10,COc1ccc(C(C#N)Nc2ccc(C)cc2)cc1 (centres undefined),inactive
11,CC(=O)c1ccc(NC(c2ccc(F)cc2)c2nnc(-c3ccccc3)o2)cc1 (centres undefined),8.2 µM (active)
12,COCCn1c(C)cc(C2=NNC(=Nc3ccc(F)cc3)SC2)c1C,14.6 µM (active)
13,COc1ccc(N(CC(=O)N2CCCCCC2)S(=O)(=O)c2ccccc2)cc1,inactive
14,COc1ccc(N2C(=O)CN=C2Nc2cccc(C)c2C)cc1OC,inactive
15,COc1ccc(OC)c(NC(=O)Cn2c(=O)n(Cc3ccccc3)c(=O)c3ccccc32)c1,inactive
16,COC(=O)c1ccccc1NC(=O)CSc1nnnn1C,inactive
17,CC(C)C(c1nnnn1C1CCCC1)N1CCN(c2ccccc2F)CC1 (centres undefined),18.4 µM (active)
18,O=C(COC(=O)/C=C/c1cccc(Cl)c1)NCCc1ccccc1,inactive
19,Cc1cc(C(=O)COC(=O)CCCN2C(=O)c3ccccc3C2=O)c(C)n1C,inactive
20,CCO/C([O-])=N/c1c[n+](N2CCOCC2)no1,inactive
21,CCCCc1nc(NCc2ccccc2)c(C#N)c2c1CCCC2,inactive
22,C=CCn1c(SCc2ccc(Cl)c(Cl)c2)nnc1C(CO)NC(=O)c1ccc(OC)cc1 (centres undefined),20.6 µM (active)
23,COC(=O)c1ccc2c(=O)n(CC3CCCO3)c(=S)[nH]c2c1 (centres undefined),inactive
24,CNc1cc(-c2c(C)noc2C)ncn1,14.6 µM (active)
25,CCOC(=O)C1(C(F)(F)F)N=C(N(C)C)OC(N(C)C)=N1,inactive
26,CCC1CCCCN1CCCNC(=O)Cn1nc(-c2ccccc2)ccc1=O (centres undefined),0.0103 µM (active)

row,Compound,Potency
1,O=C(CC(c1ccccc1)c1cc(Cl)ccc1O)NCCN1CCOCC1 (centres undefined),inactive
2,COc1nc(-c2ccc(Cl)cc2)ccc1-c1noc(-c2cccs2)n1,inactive
3,COC(=O)c1ccccc1Sc1c(/C=N/OCc2ccc(Cl)cc2)c(C(F)(F)F)nn1C,20.6 µM (active)
4,CN1CCC2(CC1)NC(=O)NC2=O,inactive
5,CO[C@@H]1CN(C)C(=O)c2cc(NC(=O)C3CC3)ccc2OC[C@H](C)N(C(=O)CN2CCOCC2)C[C@@H]1C,inactive
6,O=C(CN1CCOCC1)Nc1c2c(nc3c1CCC3)CCC2,inactive
7,COc1ccc(Br)cc1/C=N/n1c(C)nnc1C,inactive
8,COc1ccc(CNC(=O)Cn2nnc(-c3ccccc3F)n2)cc1,inactive
9,OCC(O)CN(c1ccccc1)c1ccccc1 (centres undefined),inactive
10,O=C(O)c1ccc(NC(=O)c2ccc(COc3ccc(Cl)cc3)o2)cc1,inactive
11,NC(=O)Cc1nc2scc(-c3ccc(Cl)cc3)c2c(=O)[nH]1,inactive
12,Cc1cccc(OCc2nnc(SCn3nnc4ccccc4c3=O)o2)c1,inactive
13,CCCN(CC1CC1)C(=O)COC(=O)c1ccc(C)cc1O,inactive
14,Cc1ccccc1-n1nc(C)c2c1N=C1C(Cl)=CC(Cl)=CN1C2c1ccc(C(=O)O)cc1 (centres undefined),inactive
15,COc1ccc(C(=O)NCC[N+](C)(C)C)cc1,inactive
16,O=C(Nc1ccn(Cc2ccccc2)n1)c1n[nH]c([N+](=O)[O-])c1Cl,inactive
17,CCSC(C)CC1C/C(=N/O)c2c(C)noc2C1 (centres undefined),inactive
18,COc1cc(OC)c(C2=NOC(C(=O)Nc3c(C)n(C)n(-c4ccccc4)c3=O)C2)cc1Cl (centres undefined),inactive
19,COc1ccc(N2CCN(C(=O)c3ccccc3NC(=O)C3=C(C)OCCS3)CC2)cc1,inactive
20,CCN(C(=O)COC(=O)CCC(=O)c1cccs1)C1CCCCC1,inactive
21,C[n+]1cc(-c2ccccc2)oc1-c1ccccc1,inactive
22,O=C(CNC(=O)c1ccc(Br)o1)Nc1ccccc1,inactive
23,Cc1sc2ncn(CC(=O)NCCCC(=O)NCc3ccc(F)cc3)c(=O)c2c1C,inactive
24,O=C(Cn1c(=O)nc(-c2ccccc2)c2cc(Cl)ccc21)NCc1ccc(Cl)cc1,23.1 µM (active)
25,Cc1cc[n+](C2CCCCC2)cc1,15.8 µM (active)
26,Cc1nn(C)c(C)c1CN(C(=O)CCc1nnc(Cc2c[nH]c3ccccc23)o1)C(C)C,16.4 µM (active)

row,Compound,Potency
1,Cc1cc(S(=O)(=O)Nc2ccc(C(=O)NCC(c3ccco3)N3CCCC3)cc2)ccc1F (centres undefined),inactive
2,CCOC(=O)[C@]12CCCC=C1N(Cc1ccc(Cl)cc1Cl)C(=O)[C@H](CC(=O)N1CCCCC1)C2,23.1 µM (active)
3,CC(=O)Nc1cc(C(=O)O)ccc1S(=O)(=O)c1ccc(Cl)cc1,inactive
4,Cc1nccn1-c1ccc(NC(=O)[C@H]2O[C@@H](n3cnc4c(N)ncnc43)[C@H](O)[C@@H]2O)cc1,inactive
5,O=C(Cc1cccs1)NCc1cccc(C(F)(F)F)c1,inactive
6,Cc1nnc(SC(C(=O)Nc2cc(Cl)cc(Cl)c2)c2ccccc2)[nH]c1=O (centres undefined),inactive
7,CCOC(=O)CNc1nc(Cl)nc(Nc2ccccc2)n1,inactive
8,OCCN1CCN(CCO)C1=S,inactive
9,Fc1ccc2cnc(-c3ccccc3)cc2c1,inactive
10,COC(=O)CSc1ncnc2c1cnn2-c1ccc(C)cc1C,inactive
11,O=C(N/N=C/c1ccsc1)c1cc(O)cc(O)c1,inactive
12,Cc1csc(NC(=O)c2ccc(C)s2)n1,inactive
13,CCOC(=O)C1CCN(Cc2c(C(=O)N3CCOCC3)nc3c(C)cccn23)CC1,inactive
14,COc1ccc(S(=O)(=O)N2CCSCC2)cc1,inactive
15,COc1ccc(S(=O)(=O)N2CCN(C(=S)NCC3CCCO3)CC2)cc1OC (centres undefined),inactive
16,COc1ccc(C)cc1NC(=O)CCC(=O)Nc1nnc(C(F)(F)F)s1,inactive
17,Brc1ccc(-c2nn[nH]n2)cc1,inactive
18,COc1cccc(-n2cc3c(c2-c2ccccc2)c(=O)n(C)c(=O)n3C)c1,11.6 µM (active)
19,Cc1cnc(NC(=O)Cn2cnc3c2c(=O)n(C)c(=O)n3C)s1,inactive
20,COc1ccccc1OCC(=O)Nc1nnc2n1CCS2,inactive
21,CC(O)c1nc2c(c(=O)n(C)c(=O)n2C)n1C (centres undefined),inactive
22,CCOc1ccc(OCC)c(Nc2nc3ccccc3n3nnnc23)c1,inactive
23,Cc1ccc2c(c1)N(CC(=O)N1CCOCC1)C(=O)CO2,inactive
24,COc1ccc(C(=O)Nc2sc(C)c(C)c2CN2CCOCC2)cc1,23.1 µM (active)
25,COc1ccccc1OCCOc1ccc(/C=C2\C(=N)N3N=C(C)SC3=NC2=O)cc1,inactive
26,COc1ccccc1OCCNC(=O)c1cc([N+](=O)[O-])cc([N+](=O)[O-])c1,inactive

row,Compound,Potency
1,Cc1ccc2c(c1)C1C[N+](C)(CC(=O)c3ccccc3)CCC1N2C(=O)c1ccccc1Cl (centres undefined),inactive
2,COc1cc2nnn(-c3ccncc3)c2cc1OC,inactive
3,C=Cc1ccc(C(=O)N2CCCC(CCC(=O)N3CCN(c4ccccn4)CC3)C2)cc1 (centres undefined),inactive
4,CCC(C)NCCOCCOc1ccc(Br)cc1C (centres undefined),20.6 µM (active)
5,O=C(NC(=S)N1CCN(Cc2ccccc2)CC1)c1ccccc1,inactive
6,O=C1CCCCC(=O)c2ccccc2N1,inactive
7,Cn1c(SCC(=O)Nc2ccc(Br)cc2F)nnc1-c1ccco1,inactive
8,COCCCn1cc(CN2CC(N(C)C)CS2(=O)=O)nn1 (centres undefined),inactive
9,Fc1cccc(Cc2c(-c3cccc(Cl)c3)nc3ccc(Br)cn23)c1,14.6 µM (active)
10,CCOC1CS(=O)(=O)CC1OCC (centres undefined),inactive
11,CNc1nnc(-c2ccco2)s1,inactive
12,O=C1CSC(=O)N1CCOCCN1C(=O)CSC1=O,inactive
13,CN(C)Cc1ccccc1C1(O)c2ccccc2CSc2ccccc21 (centres undefined),23.1 µM (active)
14,CSc1ncc(Cl)c(C(=O)Nc2cc(C)ccc2C)n1,inactive
15,O=C(Nc1ccccc1Br)c1cc(CN2CCCC2)on1,inactive
16,O=C(N/N=C/c1ccc(O)c(O)c1)C1c2ccccc2Oc2ccccc21,25.9 µM (active)
17,COc1ccccc1C1/C(=C(/O)c2ccc(C)cc2)C(=O)C(=O)N1Cc1ccco1 (centres undefined),inactive
18,COc1ccc(N2CCN(C(=O)c3cn(C)c4ccc(S(=O)(=O)N5CCOCC5)cc4c3=O)CC2)cc1,inactive
19,COC(=O)C1=C(C)Nc2ncnn2C1c1cccnc1 (centres undefined),inactive
20,CCn1nc(C(=O)NNC(=O)C2CSC3(C)CCC(=O)N23)c2ccccc2c1=O (centres undefined),inactive
21,Cc1nc(N2CCN(c3ccccn3)CC2)c2c(C)c(C(=O)Nc3ccc(F)cc3)sc2n1,20.6 µM (active)
22,COc1ccc(NC(=O)Cn2c(-c3ccc(OC)cc3)cn(-c3ccc(C)cc3)c2=O)cc1,inactive
23,O=C(Oc1ccc(-c2nc(-c3ccccn3)no2)cc1)c1ccccc1,9.2 µM (active)
24,O=C(Nc1ccc(N2CCCC2=O)cc1)c1cncc(Br)c1,inactive
25,CNCCCOc1cc2nc(N3CCCN(C)CC3)nc(NC3CCN(C)CC3)c2cc1OC,inactive
26,O=C(C1=C[C@H](c2ccc(C(F)(F)F)cc2)C[C@H](OCc2ccc(CO)cc2)O1)N1CCN(Cc2ccccc2)CC1,13 µM (active)
